Assay outcomes from PubChem.
12-hLO inh: qHTS Assay for Inhibitors of 12-hLO (12-human lipoxygenase); Polyunsaturated fatty acid lipoxygenase ALOX12 (Homo sapiens), P18054; purified 12-hLO, xylenol orange hydroperoxide absorbance; hit rate 0.12% among 150,000; Potency, µM (titrated, usually from 57.1 µM), inactives show at the highest dose activity change, negative = inhibition, actives largely listed as inhibitors; active means well fitted inhibition curve with a large enough effect; inconclusive means small, poorly fitted or top-dose-only effect; further: potency means the concentration at half of the fitted maximal effect; nearly all actives have a fitted effect of over 55% in size
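Purified human 12hLO (150 nM), preincubated 15 min with compound, then 40 uM arachidonic acid for 30 min, room temperature, Hepes pH 7.0 with 0.01% Triton X-100. Hydroperoxide detected by ferrous iron/xylenol orange; 573/405 nm absorbance ratio gives reaction progress.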
PNC inhibitor: High Content Assay for Compounds that inhibit the Assembly of the Perinucleolar Compartment; PC3M PTB-GFP, PNC prevalence imaging, 16 h; stronger effect = lower value; activity change (PNC), negative = inhibition, % at 10 µM; hit rate 3.1% among 140,000; AID 2417, 2010;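 active means readout at or below -70, meaning at least 70% loss of cells showing the perinucleolar compartment, a nuclear body marking cancer cells; inconclusive means readout between -30 and a set limit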;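 further: plate controls were DMSO wells for no effect and camptothecin positive control wells for full effect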
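Read-out is percentage of cells bearing a perinucleolar compartment, from automated 20x imaging of fixed, Hoechst-stained PC3M PTB-GFP cells. Cells were seeded 4 h, then exposed 16 h to compound (23 nl of library stock) in duplicate plates.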
ALDH1A1 inh: qHTS Assay for Inhibitors of Aldehyde Dehydrogenase 1 (ALDH1A1) | Aldehyde dehydrogenase 1A1 (Homo sapiens), P00352 | Purified ALDH1A1, NADH fluorescence, propionaldehyde substrate | Potency, µM (titrated, usually from 75.3 µM), for inactives: top-dose activity, negative = inhibition, usual class: inhibitors | hit rate 7.3% among 220,000 | AID 1030, 2008;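 further: potency means the concentration at half of the fitted maximal effect; plate controls were no enzyme wells and a reference inhibitor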
Target sequence (P00352 whole entry, looked up): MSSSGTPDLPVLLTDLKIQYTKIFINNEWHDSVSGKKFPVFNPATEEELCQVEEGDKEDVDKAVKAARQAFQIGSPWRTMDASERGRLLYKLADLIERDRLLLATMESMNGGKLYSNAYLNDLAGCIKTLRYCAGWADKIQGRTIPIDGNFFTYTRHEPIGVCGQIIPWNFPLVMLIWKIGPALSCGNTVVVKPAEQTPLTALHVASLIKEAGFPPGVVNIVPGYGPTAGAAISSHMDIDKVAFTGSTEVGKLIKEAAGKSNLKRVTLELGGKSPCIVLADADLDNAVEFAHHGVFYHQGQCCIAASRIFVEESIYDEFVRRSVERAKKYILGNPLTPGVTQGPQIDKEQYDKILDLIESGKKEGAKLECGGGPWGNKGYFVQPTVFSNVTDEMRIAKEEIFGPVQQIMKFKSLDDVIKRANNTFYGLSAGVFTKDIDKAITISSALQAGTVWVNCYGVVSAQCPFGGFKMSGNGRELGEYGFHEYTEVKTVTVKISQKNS
LMNA splice mod: qHTS Assay for Modulators of Lamin A Splicing; HeLa LMNA splicing GFP/RFP minigene ratio, 48 h; AID 1487, 2009; hit rate 0.01% among 200,000; Potency, µM (top dose mostly 46.1 µM), inactives show top-dose ratio change, negative = inhibition, most hits filed as inhibitors; active means well fitted inhibition curve with a large enough effect in the signal ratio, with a control signal flat, not every such curve was filed as active; inconclusive means small, poorly fitted or top-dose-only effect, or effect the other way, or a change in a side signal; the % refers to the signal ratio; further: potency means the concentration at half of the fitted maximal effect
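Read-out is the ratio of GFP to DsRed2 object intensity, acquired by 488 nm laser-scanning cytometry on HeLa lamin A-EGFP minigene reporter cells. Compound incubation 48 hrs at 37 °C in Opti-MEM with 2% FBS; DMSO 0.5% final.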
HPGD inh: qHTS Assay for Inhibitors of HPGD (15-Hydroxyprostaglandin Dehydrogenase); Potency, µM, without a hit: top-dose activity change, negative = inhibition, usual class: inhibitors; purified HPGD, NADH fluorescence kinetic, PGE2 substrate; hit rate 4.3% among 150,000; 15-hydroxyprostaglandin dehydrogenase [NAD(+)] (Homo sapiens), P15428; AID 894, 2007; further: potency means the concentration at half of the fitted maximal effect
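20 nM HPGD preincubated 15 min at room temperature with compound in 50 mM Tris-HCl pH 8, 0.01% Tween 20. Started with 1 mM NAD+ and 30 uM prostaglandin E2; NADH fluorescence (360/450 nm) read 5 times over 30-s intervals, last minus first.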
Active calls of the source: *; ? = inconclusive; / = no result shown; [ ] = dose if it differs, or a comment. Rows were chosen to be rich in hits. Some 10% of all compounds tested hit in one or more screens of this group. Unless noted, the call rests on the fitted dose curve; in most records, active means well fitted inhibition curve with a large enough effect (not every such curve was filed as active); inconclusive means small, poorly fitted or top-dose-only effect, or another doubt; inactive means no such curve, though single readings can be large or run the other way. Unless noted, on the % scale 0 is the no-effect control and ±100 the full control effect.

SMILES	12-hLO inh	PNC inhibitor	ALDH1A1 inh	LMNA splice mod	HPGD inh
CC(C)c1ccc(NC(=O)C(c2ccccc2)N(C)C(=O)c2cnccn2)cc1 (configuration not stated)	/	/	10µM*	/	/
Cn1cccc1/C=C1\SC(=S)N(Nc2ccccc2)C1=O	/	/	3.5µM*	/	/
CN(C)C(CNc1nnnn1-c1ccccc1)c1ccco1 (configuration not stated)	2%	-90*	-7%	-3%	-3%
COc1ccc(NC2=C(Cl)C(=O)N(CCc3ccccc3)C2=O)c(OC)c1	-3%	37	?	?	16µM*
Cc1ccc(Cc2nc3ccccc3nc2SCC(=O)Nc2ccc3c(c2)OCO3)cc1	/	/	/	4%[46 µM]	/
COc1ccccc1C(=O)NNC(=S)Nc1ccccc1	/	/	0%	-18%[46 µM]	/
COc1cccc(N2C(=O)CSC23C(=O)N(CC(=O)Nc2cc(C)ccc2C)c2ccccc23)c1 (configuration not stated)	/	/	/	3%[46 µM]	/
CNC(=O)c1c(N)sc2c1CCCCC2	-7%	?	25µM*	7%	32µM*
Cc1ccc(CSCC(=O)NN=C2CCN(C)CC2)cc1	-3%	2	?	6%	-1%
CC1(C)Cc2ccccc2-c2c1c(=O)n(Cc1ccccc1)c1nnnn21	1%	-100*	?	?	-13%
Cc1ccc(-c2nc(NCC3CCCO3)sc2C)cc1 (configuration not stated)	/	/	28µM*	-6%[46 µM]	/
CCNC(=O)c1c(NC(=O)C2COc3ccccc3O2)sc2c1CCCC2 (configuration not stated)	0%	?	7%	6%	-4%
O=C(Cc1coc(-c2ccc(F)cc2)n1)N1CCOCC1	2%	-5	3%	-16%	-6%
CN(C)CCCN=c1c2ccccc2n(C)c2[nH]c(=O)n(C)c(=O)c12	0%[11.4 µM]	/	-4%[13.5 µM]	/	-1%
CC/C(=N\NC(=O)c1ccc(N(C)C)cc1)c1ccccc1	-2%	32	28µM*	?	-19%
CC(C)(C)C(=O)NC(c1ccc(Cl)cc1)[C@]1(C)C[C@H]1C1CCCCC1 (some centres not stated)	-1%	/	?	/	-15%
CCOc1cccc(OCCn2cnc3ccccc3c2=O)c1	-2%	-91*	-8%	?	1%
COc1ccc(NC(=O)N2CC[C@@]3(CCCN(C(=O)c4ccco4)C3)C2)cc1	-3%	/	-7%	/	0%
CN(C)c1ccc(C2(c3ccc(N(C)C)cc3)OC(=O)c3cc(N(C)C)ccc32)cc1	-1%	/	?	/	?
CCCN1C(=O)/C(=C\C=C2/C=CN(CC)c3ccccc32)SC1=S	-1%	-30	5µM*	-20%	-15%
COc1ccccc1/C=N/NC(=O)c1ccc(Cn2nc([N+](=O)[O-])cc2C)cc1	1%	17	14µM*	3%	?
CC(=O)OCC1C2CC[C@H]3C(OCc4ccc(F)cc4C(F)(F)F)OC[C@]4(C)[C@H]3C2=C(CN4C(=O)OC(C)(C)C)[C@H](C)C1COC(C)=O (some centres not stated)	-5%	/	-8%	/	-1%
Cc1ccc(C)c(S(=O)(=O)Nc2ccc(O)cc2)c1	-4%	-2	?	?	-9%
O=C(OC1CCCCC1)c1ccc2c(c1)C1C=CCC1C(C(=O)O)N2 (configuration not stated)	-5%	?	16µM*	-8%	?
Cc1c(C(=O)NCCN2CCOCC2)oc2ccc(S(=O)(=O)N3CCCCCC3)cc12	-2%	?	25µM*	-6%	-17%
SMILES	12-hLO inh	PNC inhibitor	ALDH1A1 inh	LMNA splice mod	HPGD inh
CC(C)(C)OC(=O)N1CCC(c2c(C(=O)N3CCCCC3)cnn2-c2ccc(F)cc2)CC1	/	/	/	5%[46 µM]	/
CCN(CC)c1ccc2cc(C(N)=O)c(=O)oc2c1	-3%	-105*	?	2%	?
COc1ccc(CN(C)CC(=O)Nc2ccccc2-c2ccccc2)c(OC)c1	/	/	2.8µM*	?	/
O=C(CSc1nnc(NC(=O)NC2CCCCC2)s1)Nc1ccccc1F	/	/	/	5%[46 µM]	/
COc1cccc(CNC(=O)Cn2nc3c(cc2=O)CCCC3)c1OC	/	/	/	-5%[46 µM]	/
CCOc1ccc(C(=O)Nc2nnc(NC(=S)Nc3ccccc3)s2)cc1	/	/	7.1µM*	/	/
COc1ccc(CNC(=O)CCc2c(C)nn(-c3ccc(N4CCCC4)nn3)c2C)c(OC)c1	/	/	/	-1%[46 µM]	/
CCOC(=O)c1c(O)c(O)c(C(=O)OCC)n1-c1ccccc1	/	/	?	-12%[46 µM]	/
CCN(C1CCS(=O)(=O)C1)S(=O)(=O)c1cccs1 (configuration not stated)	7%	-107*	9%	12%	-8%
CCC(C(=O)Nc1cc(Cl)c(OC)cc1OC)c1ccccc1 (configuration not stated)	/	/	20µM*	-6%[46 µM]	/
O=C(NCc1cccs1)C(=O)NCC1OCCCN1S(=O)(=O)c1cccs1 (configuration not stated)	/	/	14µM*	16%[46 µM]	/
O=C(Nc1ccccc1N1CCOCC1)c1cc(-c2ccncc2)nc2ccccc12	/	/	0%	-4%[46 µM]	/
Cc1ccc(OCC(=O)N(Cc2ccc(N(C)C)cc2)C2CCS(=O)(=O)C2)cc1 (configuration not stated)	-7%	-14	18µM*	9%	-11%
O=C(CSc1nnc(-c2ccco2)n1Cc1ccccc1)OC1CCCCC1	-2%	-27	?	1%	25µM*
CCN(CC(=O)NC(c1ccccc1)c1ccccc1)Cc1nc2ccccc2c(=O)[nH]1	-8%	22	18µM*	1%	-18%
COc1ccc(NCc2ccc([N+](=O)[O-])s2)cc1	-1%	26	-15%	-3%	-7%
CCOc1ccccc1CNCc1cccn1-c1nnc(N2CCN(c3ccccc3)CC2)s1	/	/	/	-16%[46 µM]	/
Cc1ccc(/C=N/NC(=O)CSc2nnc(-c3ccc(Cl)cc3)n2-c2ccccc2)o1	0%	?	10µM*	18%	?
CCc1c(C)sc(NC(=O)C2CCCO2)c1C#N (configuration not stated)	-8%	-26	16µM*	-7%	28µM*
Cc1ccc(NCCC(=O)c2cccs2)cc1C	/	/	1.6µM*	?	/
Cc1c(N=Cc2ccc[nH]2)c(=O)n(-c2ccccc2)n1C	-6%	37	13µM*	2%	?
CNCCCCCCCCSc1nc(C(C)C)ccc1C(=O)c1cccs1	-8%	/	?	/	-1%
CCOC(=O)C1=C(C)Nc2nnnn2C1c1ccccc1Cl (configuration not stated)	-9%	-17	0.71µM*	?	-11%
Cc1ccc(O)c(C(=O)c2cnn(-c3ccccc3)c2)c1	0%	26	-5%	-9%	3.5µM*
Cc1ccc(S(=O)(=O)NN2C(=O)/C(=C/c3cccn3C)SC2=S)cc1	-5%	39	-4%	-7%	-26%
